Shown are actives, neighbours in structure and some others; about 1.1% of the full set was active somewhere.
IDE cell inh – human IDE inhibitors in live cells, primary screen, fluorescence polarization, HEK cells, FAbetaB substrate; Insulin-degrading enzyme (Homo sapiens), P14735; FAbetaB cleavage; inhibition, % at 5.59 µM; 320,000 tested, 0.41% active;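 active = percent inhibition above the average of all tested compounds plus 3 SD, set per screening campaign, cut at about 16% in these data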;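 also: IDE supplied by intact live HEK cells; FP after avidin binding of uncleaved biotin substrate so inhibition keeps polarization high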
HDAC3 inh – HDAC3 deacetylase inhibitors, primary screen, biochemical, fluorescence, cell-free homogeneous. Histone deacetylase 3 (Homo sapiens), O15379. recombinant HDAC3, fluorogenic peptide/trypsin coupled. inhibition, % at 8.3 µM. 320,000 tested, 0.15% active; in the data active = inhibition above about 26%, passing the limit was not always enough; inconclusive = no clear call, values can overlap the other calls
IDE act – human IDE activators in live cells, primary screen, fluorescence polarization, HEK cells, FAbeta-B substrate. 340,000 tested, 0.073% active. FAbeta-B cleavage; 0% vehicle, 100% cell-free pure enzyme wells. activation, % at 5.96 µM. Insulin-degrading enzyme (Homo sapiens), P14735;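 active = activation above the mean of all tested compounds plus 3 SD, set per screening campaign, cut at about 17% in these data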
LANA-H2A inh – blockers of LANA interaction with H2A/H2B – biochemical, FP readout, HTS, primary screen; Protein LANA1 (Human herpesvirus 8 type P (isolate GK18)), Q9QR71; cell-free LANA-H2A/H2B peptide, fluorescence polarization; inhibition, % (test concentration not listed); 320,000 tested, 0.6% active; AID 2629, 2010; in the data active = inhibition mostly above about 10%, no sharp cut-off; inactive = mostly below about 6.7%
Target sequence (Q9QR71 whole entry, looked up): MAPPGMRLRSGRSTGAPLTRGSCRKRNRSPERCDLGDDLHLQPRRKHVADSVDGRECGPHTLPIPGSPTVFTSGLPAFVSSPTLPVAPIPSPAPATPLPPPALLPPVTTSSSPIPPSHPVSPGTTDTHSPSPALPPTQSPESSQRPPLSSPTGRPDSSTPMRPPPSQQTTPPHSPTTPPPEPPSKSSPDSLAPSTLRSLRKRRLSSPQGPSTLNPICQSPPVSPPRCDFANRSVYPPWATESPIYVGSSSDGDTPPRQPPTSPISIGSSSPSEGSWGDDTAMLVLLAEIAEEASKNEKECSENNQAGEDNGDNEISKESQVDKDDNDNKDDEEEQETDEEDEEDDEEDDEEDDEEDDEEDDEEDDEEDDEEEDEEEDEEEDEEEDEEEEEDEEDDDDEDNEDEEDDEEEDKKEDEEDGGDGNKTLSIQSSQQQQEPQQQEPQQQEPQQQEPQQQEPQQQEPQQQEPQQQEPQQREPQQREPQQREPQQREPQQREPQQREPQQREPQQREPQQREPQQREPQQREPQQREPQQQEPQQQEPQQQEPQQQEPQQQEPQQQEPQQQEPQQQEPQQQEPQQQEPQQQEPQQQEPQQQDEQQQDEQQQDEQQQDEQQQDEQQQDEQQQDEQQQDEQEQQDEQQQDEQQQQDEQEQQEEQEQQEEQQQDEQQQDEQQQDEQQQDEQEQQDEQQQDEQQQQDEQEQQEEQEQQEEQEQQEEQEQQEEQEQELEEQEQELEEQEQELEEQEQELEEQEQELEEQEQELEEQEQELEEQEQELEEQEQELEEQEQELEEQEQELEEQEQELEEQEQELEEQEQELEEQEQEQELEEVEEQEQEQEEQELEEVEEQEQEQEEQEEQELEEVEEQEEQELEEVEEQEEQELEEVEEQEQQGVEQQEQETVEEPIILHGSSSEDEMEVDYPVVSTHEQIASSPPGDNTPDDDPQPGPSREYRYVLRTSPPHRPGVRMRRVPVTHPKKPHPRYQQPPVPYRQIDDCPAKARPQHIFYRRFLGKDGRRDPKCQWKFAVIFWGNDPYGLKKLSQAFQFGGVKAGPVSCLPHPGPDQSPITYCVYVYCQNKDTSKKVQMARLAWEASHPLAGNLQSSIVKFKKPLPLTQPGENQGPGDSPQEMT
Of the large screens only hits and unclear results are named; the others gave an inactive call; ! = not active in a repeat.

Cc1ccc(C)c(N2CCN(C(=S)Nc3ccc4nc(N5CCN(C)CC5)cc(C)c4c3)CC2)c1	IDE act 22.1 (no result: HDAC3 inh)
C#CCOCCOCCOCCNc1nc(N2CCN(C(=O)CCCCCCCCCCNC(=O)[C@H]([C@@H](C)CC)n3cc(CCCCCN)nn3)CC2)nc(N2CCN(C(=O)CCCCCCCCCCNC(=O)[C@@H]([C@H](C)O)n3cc(C)nn3)CC2)n1	IDE act 39.0
O=C(O)c1ccccc1-c1ccccc1C(=O)NCc1cccc(C(F)(F)F)c1	LANA-H2A inh 18.0
CCCCCCCC/C=C\CCCCCCCC(=O)NCCO	none
CO[C@H]1C=CO[C@@]2(C)Oc3c(C)c(O)c4c(O)c(c(C=NN5CCN(C)CC5)c(O)c4c3C2=O)NC(=O)C(C)=CC=C[C@H](C)[C@H](O)[C@@H](C)[C@@H](O)[C@@H](C)[C@H](OC(C)=O)[C@@H]1C	LANA-H2A inh 49!
O=C(CN1CCN(CN2C(=O)NC3(CCCCCC3)C2=O)CC1)Nc1cccc(F)c1	none
NC(=O)C1CCN(C(c2ccccc2Cl)c2nnnn2Cc2ccc3c(c2)OCO3)CC1 (stereo not drawn)	LANA-H2A inh 25.9
CCCn1c(=O)[nH]c(=O)c2c1nc(-c1cc([N+](=O)[O-])ccc1Cl)n2CCOC	none
N#Cc1c(N)n(Cc2ccccc2)c(=O)c2cc([N+](=O)[O-])ccc12	none
C=CC[C@@H](CC(=O)N[C@@H](CO)Cc1ccccc1)C(=O)N[C@@H](COC(=O)[C@H](CC=C)CC(=O)OC(C)(C)C)Cc1c[nH]c2ccccc12	HDAC3 inh 39.4
COc1ccc(C(=O)N2CCOC2CNC(=O)C(=O)NCc2ccco2)cc1 (stereo not drawn)	LANA-H2A inh active
Cc1ccc(C(=O)CSc2nc(O)cc(=O)[nH]2)cc1C	HDAC3 inh 30
COCCN(C(=O)c1csnn1)C(C(=O)NC1CCCCC1)c1ccccc1F (stereo not drawn)	none
COc1ccc(S(=O)(=O)N2CCOC2CNC(=O)C(=O)NCCc2c[nH]c3ccccc23)cc1C (stereo not drawn)	none
COc1ccc(/C=C\C(=O)c2c(O)ccc3c(C)cc(=O)oc23)cc1OC	LANA-H2A inh 16.0
Nc1c(C(=O)CSc2nc3ccccc3o2)c(=O)[nH]c(=O)n1C1CC1	IDE act 27
Cc1cccc(NC(=O)CCc2nnc3ccc(NCc4ccco4)nn23)n1	none
Cc1c(NC(=O)c2cc(-c3cccs3)on2)c(=O)n(-c2ccccc2)n1C	LANA-H2A inh 174.6
CCOCCCn1c(=NC(=O)c2cccs2)c(C#N)cc2c(=O)n3cccc(C)c3nc21	LANA-H2A inh 28
N#CC1=C(N)OC2=C(C(=O)CCC2)C12CCC1(CC2)OCCO1	none
O=C(COC(=O)c1ccccc1O)Nc1cccnc1Cl	none
Cc1c(N=Cc2ccc(Cl)o2)c(=O)n(-c2ccccc2)n1C	LANA-H2A inh 22.9
CCCN(CC1CC1)C(=O)CSc1nnc(-c2cc(-c3cccs3)nc3ccccc23)o1	none
Cc1cccc(NC(=O)c2nc[nH]c2C(=O)N[C@@H](CC(C)C)C(=O)OC(C)(C)C)c1	HDAC3 inh inconclusive
COc1ccc(NC(=O)CSc2nn3c(=O)c(C)nnc3s2)cc1	LANA-H2A inh 28
COCCn1c(SCC(=O)c2c(N)n(C3CC3)c(=O)[nH]c2=O)nnc1-c1ccc(Cl)cc1	LANA-H2A inh active
CN(C)CCCNc1ncnc2c1cnn2-c1ccccc1	LANA-H2A inh 13.6
Cc1ccc(/C=C2\C(=N)N3N=C(CC(=O)N4CCOCC4)SC3=NC2=O)o1	LANA-H2A inh 18
O=C(CC(C(=O)O)c1cccc(Cl)c1Cl)c1ccccc1 (stereo not drawn)	none
COc1ccc(NC(=O)CSc2nc3[nH]ncc3c(=O)n2-c2ccccc2OC)cc1OC	IDE cell inh 20.8
Cc1ccccc1NC(=O)Cc1nc(COC(=O)COc2ccc(C(C)(C)C)cc2)cs1	LANA-H2A inh 17.2
COC(=O)C1CCN(C(=O)C2CCN(C(=O)[C@@H](NS(=O)(=O)c3ccc(C)cc3)C(C)C)CC2)CC1	none
COCCC1CCCCN1C(=O)c1cc(COc2ccc(C)nc2)on1 (stereo not drawn)	LANA-H2A inh 45.1
CC(C)Oc1ccc(CN2CCCC(CO)(Cc3ccccc3)C2)cc1CO (stereo not drawn)	none
O=C(Nc1cccnc1)c1cc(-c2cccs2)on1	LANA-H2A inh 91.8
C=CC[C@@H](Cc1ccc(F)cc1)C(=O)OC[C@@H]1CCCN1C(=O)[C@@H](CC=C)CC(=O)N(CCO)Cc1ccccc1	none
Cc1nnc(-c2cnn(C)c2N)n1CCCN1CCOCC1	none (no result: HDAC3 inh, LANA-H2A inh)
COC(=O)c1ccccc1NC1CC(=O)N(c2c(C)cccc2C)C1=O (stereo not drawn)	LANA-H2A inh 95.6
O=C1c2c(O)ccc(O)c2C(=O)c2c(NCCNCCO)ccc(NCCNCCO)c21	LANA-H2A inh 76.7
Cc1ccc(-c2ccc(/C=C(\C#N)C(=O)Nc3cc(C)nn3-c3ccccc3)o2)cc1	LANA-H2A inh 23.4 (no result: IDE act)
O=C1C=C(c2ccc(-c3ccccc3)cc2)C[C@@H](c2ccc3c(c2)OCO3)C1	IDE act 43
CCN(C(=O)CSc1nnc2ccccn12)c1c(N)n(Cc2ccccc2)c(=O)[nH]c1=O	none
O=C1CC2(CCCCC2)CC(=O)N1CCc1ccccc1	none (no result: IDE cell inh, HDAC3 inh, LANA-H2A inh)
Cc1ccc(NC(=O)C(c2ccccc2)N(C)C)cc1Cl (stereo not drawn)	LANA-H2A inh 12
COCc1nnc(NS(=O)(=O)c2ccc(OC)cc2)s1	none (no result: IDE cell inh, HDAC3 inh, LANA-H2A inh)
O=C(NC1(C(F)(F)F)N=C(c2ccccc2)NC1=O)c1ccccc1 (stereo not drawn)	none
C[n+]1c2n(c3ccccc31)N=C(c1ccccc1)CS2	HDAC3 inh 31.2
CCN(C[C@H]1N[C@@](Cc2ccccc2)(C(=O)OC)[C@H]2C(=O)N(C)C(=O)[C@@H]12)C(=O)NC(C)C	LANA-H2A inh active
CCC(C)c1c(O)nc(SCC(=O)c2ccccc2)[nH]c1=O (stereo not drawn)	HDAC3 inh 33
O=C(Nc1ccccn1)C1CCCN1S(=O)(=O)c1ccc(Cl)cc1 (stereo not drawn)	none
COCCCn1c(=NC(=O)c2ccccc2)c(C#N)cc2c(=O)n3cccc(C)c3nc21	LANA-H2A inh 27
COCCNc1ncnc2c1cnn2-c1ccc(Cl)cc1	LANA-H2A inh 20.4
Cc1ccc(N(CC(=O)NCc2ccc(F)cc2)C(=O)CCC(=O)Nc2ccccn2)cc1C	LANA-H2A inh 26.4
O=Cc1c(Cl)nc2ccccn2c1=O	none
C[C@@H]1CN([C@H](C)CO)C(=O)c2cc(NC(=O)Nc3ccc(C(F)(F)F)cc3)ccc2O[C@H]1CN(C)S(=O)(=O)c1ccc(Cl)cc1	LANA-H2A inh active
O=C(NCC1(N2CCCCC2)CCCCC1)c1cccc(S(=O)(=O)Nc2ccc(F)cc2)c1	LANA-H2A inh 23.2
CCN(C(=O)CN1CCCC(C)C1)c1c(N)n(Cc2ccccc2)c(=O)[nH]c1=O (stereo not drawn)	LANA-H2A inh 12.8
CCc1ccc(NC(=O)c2noc3c2CCCCC3)cc1	none
CCOC(=O)C1CCCN(C(=O)c2cc(-c3ccc(C)cc3)on2)C1 (stereo not drawn)	none
O=C(CN1C(=O)NC2(CCCC2)C1=O)Nc1ccc(Cl)cc1F	none
Cc1ccc2nc(/C(C#N)=C/c3ccccc3C(=O)O)[nH]c2c1	none
CCN(CC)C(=O)C(C(=O)c1cccc([N+](=O)[O-])c1)n1cc(Cl)ccc1=O (stereo not drawn)	none
